Screening results as filed in PubChem BioAssay.
A selection: hits, their analogues and other compounds. The true share with any hit is near 2.5%.
697 NFkB inh = inhibitors of PMA/ionomycin-induced NF-kB reporter, 697 cells, primary screen, B-cell NF-kB inhibitor project, cell-based, luminescence, uHTS | inhibition, % at 4 µM | AID 435022, 2010 | 697 B-cell NF-kB luciferase reporter, 16 h | 0.33% of 330,000 active; in the data active means inhibition above about 35%
Jurkat NFkB inh = inhibitors of induced NF-kB luciferase reporter, primary screen, TCR NF-kB activation inhibitor project, cell-based, luminescence, uHTS; Jurkat, PMA/ionomycin-induced NF-kB luciferase reporter; inhibition, % at 4 µM; 0.53% of 330,000 active; AID 435003, 2010; in the data active means inhibition above about 50%
ANO1 activ = TMEM16A chloride channel activators or potentiators, primary screen, cell-based, HTS. B-score at 10 µM. Anoctamin-1 (Mus musculus), Q8BHY3. AID 623877, 2012. HEK293 TMEM16A/YFP-H148Q/I152L, iodide quench fluorescence; hits give low values. 0.3% of 340,000 active;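 active means fluorescence-ratio B-score plate-corrected deviation score at least 3 library SD below zero, with starting fluorescence score within 5 deviations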;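 further: channel opened by trigger with iodide after compound preincubation; score built on the fluorescence ratio of max minus min over baseline; more negative score means more quench and so TMEM16A activation or potentiation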
Target sequence (Q8BHY3 whole entry, looked up): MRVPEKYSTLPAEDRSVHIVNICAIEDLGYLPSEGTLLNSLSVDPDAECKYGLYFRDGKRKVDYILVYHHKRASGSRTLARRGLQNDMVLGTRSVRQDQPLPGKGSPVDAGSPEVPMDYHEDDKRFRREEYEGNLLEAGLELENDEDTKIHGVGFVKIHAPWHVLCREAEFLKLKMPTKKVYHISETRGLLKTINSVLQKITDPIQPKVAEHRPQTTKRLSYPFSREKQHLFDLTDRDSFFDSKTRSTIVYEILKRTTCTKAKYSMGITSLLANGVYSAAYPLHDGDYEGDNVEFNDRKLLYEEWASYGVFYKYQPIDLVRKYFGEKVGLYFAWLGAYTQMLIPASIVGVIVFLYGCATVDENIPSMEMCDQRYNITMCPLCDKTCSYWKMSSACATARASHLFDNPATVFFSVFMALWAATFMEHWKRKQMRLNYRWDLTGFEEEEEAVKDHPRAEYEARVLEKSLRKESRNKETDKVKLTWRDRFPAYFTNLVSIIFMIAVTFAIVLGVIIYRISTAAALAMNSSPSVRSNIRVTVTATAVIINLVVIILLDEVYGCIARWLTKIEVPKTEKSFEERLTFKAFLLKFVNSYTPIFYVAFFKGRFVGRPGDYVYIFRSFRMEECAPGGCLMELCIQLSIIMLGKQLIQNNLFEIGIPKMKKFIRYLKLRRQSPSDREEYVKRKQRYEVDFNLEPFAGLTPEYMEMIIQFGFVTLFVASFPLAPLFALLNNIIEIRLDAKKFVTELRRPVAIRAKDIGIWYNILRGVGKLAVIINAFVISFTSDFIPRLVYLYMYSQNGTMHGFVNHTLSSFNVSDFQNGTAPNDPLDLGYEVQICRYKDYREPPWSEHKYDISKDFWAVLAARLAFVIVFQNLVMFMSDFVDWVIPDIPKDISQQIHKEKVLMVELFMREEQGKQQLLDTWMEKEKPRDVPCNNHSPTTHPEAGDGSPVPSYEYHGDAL
aSyn UTR inh = MLPCN primary screen, SNCA 5' untranslated region; alpha-synuclein 5'UTR reporter, inhibitor activity; inhibition, % (tested at 7.5 µM); 0.82% of 300,000 active; in the data active means inhibition above about 60%;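 further: H4 neuroglioblastoma cells stably carrying SNCA 5'UTR luciferase fusion; 0% = DMSO wells and 100% = positive control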
KLF5 inhibitor = KLF5 expression inhibitors, primary screen, DLD-1 cells, luminescence; inhibition, % at 5 µM; 0.23% of 290,000 active; DLD-1 KLF5 promoter-luciferase reporter; AID 1700, 2009;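 active means inhibition above a per-plate limit of that plate's mean compound inhibition plus 3 SD, cut at about 60% in these data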;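 further: 0% = DMSO wells and 100% = LY294002 at 200 µM; higher means less KLF5 promoter-driven luciferase light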
ANO1 block = TMEM16A chloride channel inhibitors, primary screen, cell-based, HTS; Anoctamin-1 (Mus musculus), Q8BHY3; HEK293 TMEM16A/YFP iodide influx fluorescence, ionomycin; normalized B-score (activity score, 25-100; higher = stronger inhibition) at 10 µM; 1.2% of 310,000 active; AID 588511, 2011;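 active means ratio plate-corrected score three or more library SD toward inhibition, starting fluorescence score within five deviations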;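 further: score derived from kinetic fluorescence span divided by baseline fluorescence per well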
TMEM16A reconf = TMEM16A chloride channel inhibitors, confirmation, cell-based, re-confirmation; AID 652189, 2013; 39% of 2,300 active; HEK293 TMEM16A/YFP-H148Q, iodide quench fluorescence; ionomycin added to raise cell calcium; shares compounds with ANO1 block; inhibition, % at 10 µM;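 active means mean duplicate percent inhibition, scaled so buffer wells are 0 and the reference blocker 100, over three buffer SD above buffer mean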
HEK293 Ca mobil = calcium mobilization in TMEM16A/YFP HEK293 cells, confirmation, counter-screen for TMEM16A inhibitor project. shares compounds with ANO1 block. Fluo4 calcium mobilization. calcium response (% of ionomycin), % at 10 µM. 2% of 2,300 active. AID 652231, 2013;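 active means duplicate-averaged calcium signal over 20% of the ionomycin maximum, relative to buffer baseline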;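 further: each well's signal is peak minus trough fluorescence divided by its pre-addition baseline; 0% = buffer wells and 100% = ionomycin wells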
Parental YFP cnt = iodide YFP quench changes in parental YFP-HEK293, counter-screen for TMEM16A inhibitor project, cell-based | 2,300 tested, under 10 active | YFP ratio F(max-min)/F0 at 10 µM | ionomycin | shares compounds with ANO1 block;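 active means yellow fluorescent protein signal ratio exceeding the buffer control mean by over 5 SD of those controls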;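 further: ratio is mean of duplicate wells from kinetic YFP trace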
ClC-1 rat inh = ClC-1 chloride channel inhibition, selectivity assay for TMEM16A inhibitor project, cell-based, voltage-dependent ClC-1 | shares compounds with ANO1 block | ratio percent, % at 10 µM | CHO ClC-1-YFP, iodide influx fluorescence quench; iodide control reads 0, buffer control 100 | 2,300 tested, under 10 active;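 active means duplicate-mean ratio percent above the mean of iodide-only control wells, which defines zero, plus 5 of their SD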;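 further: higher percent means stronger block of ClC-1 iodide influx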
An asterisk follows results filed as active; i = inactive; . = no result given.

SMILES	697 NFkB inh	Jurkat NFkB inh	ANO1 activ	aSyn UTR inh	KLF5 inhibitor	ANO1 block	TMEM16A reconf	HEK293 Ca mobil	Parental YFP cnt	ClC-1 rat inh
CCN(CC)S(=O)(=O)c1cccc(C(=O)Nc2ccc(C#N)cc2)c1	-23	32	i	-18	-15	100*	i	i	-1.1	-20
CC(C)(C)c1ccc(C(=O)Nc2ccc(N3CCOCC3)cc2)cc1	-84	6	i	-25	9	i	.	.	.	.
CC(C)(C)c1ccc(C(=O)Nc2ccc(CN3CCS(=O)(=O)CC3)cc2)cc1	-34	42	i	-68	-26	25*	20%*	i	-0.88	-24
CCOc1ccc(N(C)S(=O)(=O)c2cc(-c3cc(C)no3)ccc2C)cc1	-23	29	i	-43	-15	100*	31%*	i	-0.92	-16
CN(C)S(=O)(=O)c1ccc(-c2ccccc2)cc1	-15	1	i	-16	-14	i	.	.	.	.
COC(=O)CSc1nc2cc(C)cc(C)c2cc1C#N	15	-61	i	-180	-13	i	.	.	.	.
Cc1cc(-c2ccc(C(C)C)c(S(=O)(=O)N3CCN(c4ccccn4)CC3)c2)on1	-58	46	i	-47	15	i	.	.	.	.
Cc1ccc(S(=O)(=O)N/N=C/c2cc(Br)ccc2O)cc1	-44	-1	i	12	-28	100*	20%*	i	-0.89	-12
CCn1c(SCC(=O)Nc2ccc3c(c2)oc2ccccc23)nnc1-c1ccc(N)cc1	-35	-15	i	-53	-8	100*	i	i	-0.98	-5
CC12CC3(C)CC(C)(C1)CC(C(=O)NCc1cccnc1)(C2)C3	-10	1	i	3	5	i	.	.	.	.
Cc1ccc(C(=O)OCC(=O)NN2C(=O)NC3(CCC(C)CC3)C2=O)cc1 (configuration not stated)	3	1	i	-12	.	i	.	.	.	.
O=S(=O)(Nc1ccc(Cl)cc1)c1ccc2c(c1)CCO2	-9	-8	i	-18	5	25*	i	i	-0.93	-8
Cc1ccc(O)c(C(=O)c2cnc3c(c2)CN(C)C(=O)N3)c1	16	20	i	-34	23	i	.	.	.	.
COc1cccc(-c2c(C#N)c(N)nc3c2c(C)nn3-c2ccccc2)c1O	-8	-9	i	21	-42	100*	45%*	i	-0.9	-10
CC(C)(C)c1ccc(S(=O)(=O)/N=C2\C=C(NS(=O)(=O)c3ccccc3)C(=O)c3ccccc32)cc1	5	-17	i	12	-16	100*	88%*	i	-0.95	-21
O=C(Nc1ccc(Cl)c(Cl)c1)Nc1ccccc1O	-140	-112	i	-105	-217	100*	22%*	i	-1.1	-20
C/C(=N/N1CCN(c2ccccc2)CC1)c1cccc([N+](=O)[O-])c1	6	-8	i	-70	-11	i	.	.	.	.
